Screening results: PubChem, National Center for Advancing Translational Sciences (NCATS)
D2 antagonist: antagonizes the human D2 dopamine receptor. P14416. HEK293 TREx D2 cells, calcium flux, dopamine EC80. inhibition, % at 10 µM. 340,000 compounds, 2% hits; in the data active = inhibition above about 30%; inactive = below that, where a call was filed; note: 0% is about no effect
Target sequence (P14416 whole entry, looked up): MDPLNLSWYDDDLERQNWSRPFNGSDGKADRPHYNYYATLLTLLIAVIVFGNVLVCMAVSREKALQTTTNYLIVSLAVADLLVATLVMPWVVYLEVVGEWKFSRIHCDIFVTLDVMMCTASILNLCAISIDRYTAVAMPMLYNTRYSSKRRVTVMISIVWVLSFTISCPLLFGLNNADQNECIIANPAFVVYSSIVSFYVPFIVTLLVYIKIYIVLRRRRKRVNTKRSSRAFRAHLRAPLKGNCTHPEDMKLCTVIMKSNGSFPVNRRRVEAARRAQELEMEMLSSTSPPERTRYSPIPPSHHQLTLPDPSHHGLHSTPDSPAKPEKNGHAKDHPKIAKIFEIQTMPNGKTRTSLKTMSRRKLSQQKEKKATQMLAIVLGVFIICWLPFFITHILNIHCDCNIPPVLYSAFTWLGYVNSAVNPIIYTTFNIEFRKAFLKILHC
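Read-out: kinetic calcium fluorescence (1 cycle/s) in inducible HEK293 T-REx D2 cells after an EC80 dopamine addition that followed 180 s compound preincubation. Loss of the dopamine response indicates antagonism.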
D2 PAM-1: positively modulates the human D2 dopamine receptor allosterically; 340,000 compounds, 0.34% hits; potentiation, % at 10 µM; HEK293 T-REx D2, calcium flux, EC20 dopamine potentiation; AID 485347; P14416;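 active = potentiation over 3 SD above the plate norm, cut at about 30% in these data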; note: 0% is about no effect
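Tetracycline-induced Hek293 Trex D2 cells, force-coupled to calcium, loaded with no-wash calcium dye. Compound added with 180 s kinetic read for agonism, then EC20 dopamine and a further 180 s read for potentiation.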
D2 ag-1: human D2 receptor agonism in beta-arrestin assay. DiscoveRx PathHunter D2 beta-arrestin, luminescence, 90 min; 100% = 57 uM dopamine signal. activation, % (no concentration beside the values). 360,000 compounds, 0.084% hits. AID 624465; in the data active = activation above about 40%; inconclusive = between about 15% and that limit
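Agonist mode: compounds alone added to overnight-plated D2 PathHunter cells for 90 min at 37 C, with 57 uM final dopamine (EC100) defining full response. Beta-arrestin recruitment detected by chemiluminescent reagent, read after 1 h at ambient temperature.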
D2 PAM-2: potentiates the human D2 dopamine receptor allosterically. P14416. DiscoveRx D2 beta-arrestin cells, luminescence, 90 min; 100% = 57 uM dopamine signal. potentiation, % (test concentration not listed). 360,000 compounds, 0.23% hits. AID 624464; in the data active = potentiation above about 50%; inconclusive = mostly about 30% to 49%
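D2 cells co-treated with compound plus 50 nM dopamine (EC20) for 90 min at 37 deg C to detect potentiation. Beta-arrestin recruitment was read as enzyme-fragment luminescence after 1 h at ambient temperature. Full response was set by 57 uM dopamine.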
B2AR arrestin: recruits beta-arrestin to the human beta2-adrenergic receptor; P07550; beta-arrestin recruitment to beta2AR, cell-based reporter; Potency, µM (highest dose often 46.1 µM), without a hit: top-dose activation, hits mostly activators; 330,000 compounds, 0.02% hits; AID 492947; active = well fitted activation curve with a large enough effect; inconclusive = small, poorly fitted or top-dose-only effect;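 note: potency is the fitted concentration of half-maximal effect; 0% = DMSO controls and full agonism = EC100 isoproterenol or metaproterenol; nearly all actives have a fitted effect of over 65% in size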
D2 ag-2: agonists of human D2 dopamine receptor. HEK293 T-REx D2 cells, calcium flux agonist mode. 340,000 compounds, 0.53% hits. activation, % at 2 µM;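 active = activation over 3 SD above normal in the single-dose calcium agonist read, cut at about 30% in these data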; note: 0% is about no effect
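In this primary screen, compounds producing a positive calcium signal within 180 s of addition to tetracycline-induced, force-coupled HEK293 Trex D2 cells are flagged; cells are dye-loaded with a no-wash calcium kit beforehand.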
Active calls of the source: *; ? = inconclusive; . = no result given. Only some compounds are listed: those with a hit (about 2.4% of all), similar ones and a draw of the others.

SMILES	D2 antagonist	D2 PAM-1	D2 ag-1	D2 PAM-2	B2AR arrestin	D2 ag-2
CCC1CCCCN1CCCNC(=O)CS(=O)Cc1nc(-c2ccc(OC)c(OC)c2)oc1C (stereo not drawn)	36*	2	-4	-8	0%	2
COc1ccccc1NC(=O)NCC(=O)Nc1ccc(F)c(F)c1	.	.	-2	-12	0%	.
O=C(Cn1c(NCCO)nc2ccccc21)c1ccc([N+](=O)[O-])cc1	30*	7	14	-3	0%	0
Cc1ccsc1C(=O)Nc1ccccc1N1CCOCC1	38*	-8	-3	10	0%	0
CNC(=S)N1CCC(NC(=O)C23CC4CC(CC(C4)C2)C3)CC1	6	-4	5	-3	7%	0
COc1ccccc1NC(=O)N1CCN(C)CC1	-1	-11	1	-4	0%	1
CCC1CCCCN1C(=O)CSc1nc2ncccc2[nH]1 (stereo not drawn)	20	-4	-3	-7	0%	-1
COC(=O)c1ccc(O)cc1	-9	-1	0	0	-1%	-1
Cc1ccc(CNC(=O)c2ccc([N+](=O)[O-])o2)cc1	0	-7	-14	56*	0%	0
CCOc1ccccc1C(=O)NC1CC2CCCC(C1)N2Cc1ccc(C)cc1 (stereo not drawn)	84*	-22	-2	-19	0%	-1
CC(C)Cn1cnc2c(N)nc3ccccc3c21	-21	3	5	-7	0%	0
O=C(O)c1ccc(-n2nnnc2SCc2ccccc2F)cc1	37*	-31	1	-8	0%	1
Cc1ccc(Cl)c(OCCCN(C)Cc2ccccc2)c1	63*	-22	-4	-24	0%	0
CCc1cc(C(=O)N2CCN(C(=O)c3ccccc3)CC2)sc1C	-14	-7	-2	9	0%	-1
C/C(=N\NC(=O)CSCc1ccc([N+](=O)[O-])cc1)c1ccccc1	.	.	-4	-22	0%	.
COc1ccc(C)cc1NC(=O)CN1CCN(S(=O)(=O)c2ccc(Br)cc2)CC1	34*	2	0	4	0%	0
Cc1csc(SCC(=O)Nc2ccc(C)c(F)c2)n1	37*	-23	-3	-17	1%	-1
COc1ccc(CCNC(=O)COC(=O)c2cccs2)cc1OC	7	14	6	2	0%	-1
O=c1cc(-c2ccc(O)cc2)oc2cc(O[C@@H]3O[C@H](CO)[C@@H](O)[C@H](O)[C@H]3O[C@@H]3OC[C@](O)(CO)[C@H]3O)cc(O)c12	-5	6	-3	-7	-2%	-1
O=C(Nc1ccccc1)c1ccccc1OCC(O)CN1C(=O)c2ccccc2S1(=O)=O (stereo not drawn)	-20	5	1	4	0%	1
CN1C(=O)c2oc3ccc(Br)cc3c(=O)c2C1c1ccncc1 (stereo not drawn)	12	-2	.	.	0%	-1
Cc1ccc(C)n1Cc1ccc(C(=O)O)cc1	4	-1	5	-3	0%	0
CC(=O)Nc1cc(C(=O)NCc2ccc(C)cc2)ccc1Sc1ccc(C)cc1	.	10	.	.	.	1
COc1ccc(Cn2c3nc4ccccc4nc3c3c(=O)n(Cc4ccco4)cnc32)cc1	40*	6	.	.	0%	1
CCOC(=O)c1[nH]c2c(c1Cc1ccccc1)C(=O)CC(c1ccccc1)C2 (stereo not drawn)	.	-4	.	.	.	0
SMILES	D2 antagonist	D2 PAM-1	D2 ag-1	D2 PAM-2	B2AR arrestin	D2 ag-2
N#CC1(NC(=O)COC(=O)C2=COCCO2)CCCCC1	50*	3	-5	-4	0%	0
O=C(c1ccc([N+](=O)[O-])cc1)N1CCC(n2nnc3cc(F)ccc32)CC1	-4	33*	-3	0	0%	0
Cc1cc(C(F)F)n2nc(C(=O)Nc3c(C)cccc3C)nc2n1	.	-9	.	.	.	0
CC(=O)Nc1ccc(S(=O)(=O)Nc2ccccc2C(=O)N2CCCCC2)cc1	3	31*	-4	-9	3%	-1
Cc1cc(NC(=O)C(C)SCC(=O)OC(C)C(=O)Nc2ccccc2C)no1 (stereo not drawn)	14	-13	-3	-1	0%	1
Cc1cc(=O)[nH]c2nc3ccccc3n12	.	.	-1	-6	.	.
CCCC(C(=O)Nc1cc(C)c(Cl)cc1OC)N1Cc2ccccc2C1=O (stereo not drawn)	.	-11	.	.	.	1
O=C1c2ccccc2C(=O)N1OCCOCCOCCBr	15	-27	1	-8	0%	0
COc1cc(C(=O)NNC(=O)C2CSC3(C)CCC(=O)N23)cc(OC)c1OC (stereo not drawn)	41*	9	-1	-1	0%	-1
CSCCC(NC(=O)c1ccco1)C(=O)N1CCCCCCC1 (stereo not drawn)	-16	20	-2	2	0%	0
O=C1C(Cl)=C(N2CCN(Cc3ccccc3)CC2)C(=O)N1c1ccccc1	37*	-11	-3	-15	0%	-1
CC1CCN(CCOc2ccc(OCc3ccccc3)cc2)CC1	31*	-36	-10	-34	0%	2
Cc1oc(-c2cccs2)nc1CN1CCC(CO)(CCOc2ccccc2)CC1	54*	-8	-4	-29	0%	-1
CC(C)CCn1c(CN2CCN(c3cccc(Cl)c3)CC2)nc2c1c(=O)n(C)c(=O)n2C	47*	-19	2	-10	0%	-1
CC(=O)Oc1ccc(N2C(=O)C3C(C2=O)C(C(=O)c2ccc(Cl)cc2)N2CCCC32)cc1 (stereo not drawn)	-2	-1	-6	-11	11%	0
CC(NC(=O)c1cc(S(=O)(=O)N(C)C)ccc1Cl)C1CC2CCC1C2 (stereo not drawn)	35*	-5	0	-1	0%	0
OCC[C@@H]1C[C@@H](O)[C@H](O)[C@]2(OCCCc3ccccc32)O1	-10	-2	-1	-2	-1%	1
O=C1CSc2ccc(C(=O)NCC(c3ccco3)N3CCCCC3)cc2N1 (stereo not drawn)	36*	-33	-6	-31	0%	0
Cc1cc(C)n(CCn2nc(C)cc2C)n1	41*	-1	-1	-10	0%	1
CSc1ccc(/C=C/C(=O)OCC(=O)N2CCN(S(=O)(=O)c3ccc(C)cc3C)CC2)cc1	41*	-2	3	-4	0%	0
c1ccc(-c2ccccc2OCCOCCN2CCCCC2)cc1	87*	-25	-6	-26	-1%	0
CCn1c(CN2CCCCC2)nc2cc(S(=O)(=O)N3CCCCC3)ccc21	55*	-29	-4	-15	0%	-1
